Measured values taken from ChEMBL document CHEMBL1961873, “Compounds: GSK PKIS; Assays: Nanosyn kinase panel” (2012).
Several values for one entry are separate records, joined by “and”; a condition that tells them apart may be missing. Equal entries are not always repeated.

Key:
[1] = target: Serine/threonine-protein kinase PAK 6 (Homo sapiens) (UniProt Q9NQU5); conditions: at 1 µM;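 note: values are mean percent inhibition of PAK6 kinase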
[2] = tested on: Tyrosine-protein kinase ABL1 (Homo sapiens), P00519 [E255K]; conditions: at 0.1 µM
[3] = tested on: Tyrosine-protein kinase ABL1 (Homo sapiens), P00519 [E255K]; conditions: at 1 µM
[4] = tested on: Tyrosine-protein kinase ABL1 (Homo sapiens), P00519 [H396P]; conditions: at 0.1 µM
[5] = tested on: Tyrosine-protein kinase ABL1 (Homo sapiens), P00519 [H396P]; conditions: at 1 µM
[6] = tested on: Tyrosine-protein kinase ABL1 (Homo sapiens), P00519 [M351T]; conditions: at 0.1 µM
[7] = tested on: Tyrosine-protein kinase ABL1 (Homo sapiens), P00519 [M351T]; conditions: at 1 µM
[8] = tested on: Tyrosine-protein kinase ABL1 (Homo sapiens), P00519 [Q252H]; conditions: at 0.1 µM
[9] = tested on: Tyrosine-protein kinase ABL1 (Homo sapiens), P00519 [Q252H]; conditions: at 1 µM
[10] = tested on: Tyrosine-protein kinase ABL1 (Homo sapiens), P00519 [T315I]; conditions: at 0.1 µM

Chain of Serine/threonine-protein kinase PAK 6 (Homo sapiens) (Q9NQU5 whole entry, looked up): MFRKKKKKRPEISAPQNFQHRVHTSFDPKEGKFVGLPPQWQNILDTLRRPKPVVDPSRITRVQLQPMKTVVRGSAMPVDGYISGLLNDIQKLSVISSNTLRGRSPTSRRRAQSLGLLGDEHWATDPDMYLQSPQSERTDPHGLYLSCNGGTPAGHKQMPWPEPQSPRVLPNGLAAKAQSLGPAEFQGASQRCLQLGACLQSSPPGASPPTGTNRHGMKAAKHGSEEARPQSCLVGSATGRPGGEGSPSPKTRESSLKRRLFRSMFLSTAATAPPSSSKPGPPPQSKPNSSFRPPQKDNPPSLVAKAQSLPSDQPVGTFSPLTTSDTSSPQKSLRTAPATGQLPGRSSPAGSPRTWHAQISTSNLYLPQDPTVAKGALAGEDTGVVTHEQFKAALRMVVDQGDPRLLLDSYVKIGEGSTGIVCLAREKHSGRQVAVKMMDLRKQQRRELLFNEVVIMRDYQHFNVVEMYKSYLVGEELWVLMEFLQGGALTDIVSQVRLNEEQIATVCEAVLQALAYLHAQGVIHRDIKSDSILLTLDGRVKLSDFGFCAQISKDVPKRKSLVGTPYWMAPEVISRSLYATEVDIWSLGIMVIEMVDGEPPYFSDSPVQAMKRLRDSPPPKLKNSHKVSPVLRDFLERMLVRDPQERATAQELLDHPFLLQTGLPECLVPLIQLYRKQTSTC

SMILES | inhibition [1] | inhibition [2] | inhibition [3] | inhibition [4] | inhibition [5] | inhibition [6] | inhibition [7] | inhibition [8] | inhibition [9] | inhibition [10]
Cc1cc(O)cc(C)c1/C=C/c1cncc(C(N)=O)c1 | 10.6% | 15.7% | 61% | 20.4% | 70.1% | 18.5% | 69% | 18.7% | 67.5% | 2.31%
CCN1CCC(C(=O)Nc2n[nH]c3nnc(-c4cccc(F)c4F)cc23)CC1 | -6.98% | -0.54% | 0.15% | 0.08% | -0.56% | -0.54% | -0.16% | -1.28% | -1.04% | 0.53%
CS(=O)(=O)Nc1ccc(-c2ccc3c(NC(=O)C4CC4)n[nH]c3c2)cc1 | 5.45% | 2.53% | 5.92% | 4.24% | 17.5% | 4.89% | 20.3% | 4.73% | 9.35% | 4.61%
CN1CCN(Cc2ccc(-c3cc4ncnc(Nc5ccc(OCc6cccc(F)c6)c(Cl)c5)c4s3)o2)CC1 | -4.15% and 3.43% | 2.21% and 2.71% | 7.15% and 8.4% | 4.73% and 6.21% | 14.3% and 18% | 1.3% and 4.75% | 14.7% and 17.9% | 4.48% and 6.29% | 16.1% and 20.9% | 3.33% and 5.07%
N#Cc1cccc(Nc2ncc(-c3ccccc3)o2)c1 | -3.46% | 1.93% | 13.5% | 4.61% | 26.9% | 2.88% | 27.1% | 3.25% | 21.2% | 2.21%
O=C(O[C@H]1CN[C@H](C#Cc2cc3ncnc(Nc4ccc(OCc5cccc(F)c5)c(Cl)c4)c3s2)C1)N1CCOCC1 | -5.21% | 0.66% | 4.53% | 3.67% | 5.92% | 2.25% | 4.53% | 3.47% | 2.92% | 4.04%
NS(=O)(=O)c1ccc(N/N=C2\C(=O)Nc3cccc(CCc4ccncc4)c32)cc1 | -3.63% | -0.21% | 3.53% | 2.64% | 7.39% | 3.41% | 8.25% | 1.54% | 7.74% | 1.83%
O=C(Nc1n[nH]c2nnc(-c3cccnc3)cc12)C1CC1 | -4.92% | -1.11% | 1.39% | 0.14% | 3.4% | 2.2% | 3.78% | 0.59% | 2.57% | -0.5%
NS(=O)(=O)c1ccc(N/N=C2\C(=O)Nc3ccc(C(=O)NCc4ccncc4)cc32)cc1 | 12.5% | 0.9% | 10% | 2.55% | 15% | 1.51% | 13.2% | 1.73% | 11.6% | 2.6%
OCCCNc1nccc(-c2c(-c3ccc(F)cc3)nn3cc(C(F)(F)F)ccc23)n1 | -2.02% | 3.05% | 3.11% | 3.42% | 3.33% | 2.71% | 3% | 4.61% | 3.52% | 1.5%
COc1cccc(Nc2nccc(-c3cnn4ncccc34)n2)c1 | 5.36% | 5.54% | 23.1% | 8.68% | 41.2% | 8.35% | 45% | 9.38% | 46.5% | 3.94%
COc1cccc(-n2ncc3c(N/N=C/c4ccc(C(=O)NCCN(C)C)cc4)ncnc32)c1 | 12.9% | 92.1% | 94.7% | 93.9% | 95% | 92.3% | 95.5% | 94.2% | 95.4% | 84.6%
COc1ccccc1-c1cc(/C=C2\C(=O)Nc3ncc(Br)cc32)cc(Br)c1O | -6.64% | 5.22% | 22.3% | 6.17% | 21.9% | 5.09% | 19.8% | 6.3% | 20.5% | 1.82%
CN(C)CCNC(=O)Nc1ccc(N(C)c2ccnc(Nc3ccc(CS(C)(=O)=O)cc3)n2)cc1 | -1.22% | 2.92% | 10.2% | 5.45% | 12.3% | 4.48% | 15.1% | 5.59% | 17.4% | 4.39%
CCS(=O)(=O)c1ccc(OC)c(Nc2ncc(-c3cccc(C(C)=O)c3)o2)c1 | 7.27% | 15.3% | 61.6% | 19.3% | 67.3% | 20.5% | 68.5% | 30.4% | 78% | 2.67%
CS(=O)(=O)Nc1ccc(-c2cc(-c3ccccc3)cc(C(N)=O)c2N)cc1 | -8.25% | 1.39% | 2.13% | 1.72% | 3.82% | 0.69% | 2.62% | 2.8% | 3.07% | 0.02%

SMILES | inhibition [1] | inhibition [2] | inhibition [3] | inhibition [4] | inhibition [5] | inhibition [6] | inhibition [7] | inhibition [8] | inhibition [9] | inhibition [10]
COc1cc(N2CCN(C(C)C)CC2)ccc1Nc1nc(Nc2cccc(F)c2C(=O)O)c2cc[nH]c2n1 | -0.16% | 3.61% | 5.65% | 1.72% | 3.69% | 1.07% | 2.29% | 4.74% | 5.16% | 3.83%
CN(c1ccc(NC(=O)NCCN2CCOCC2)cc1)c1ccnc(Nc2ccc(CS(C)(=O)=O)cc2)n1 | 9.1% | 2.54% | 14.2% | 4.8% | 26.3% | 3.59% | 36.8% | 8.57% | 39.3% | 6.6%
CCOc1ccc2c(-c3ccnc(Nc4cc(OC)cc(C(F)(F)F)c4)n3)cnn2n1 | 3.48% | 0.14% | 4.02% | 0.25% | 6.23% | 2.11% | 7.2% | 1.15% | 6.33% | 0.17%
CC1(C)CC(n2cnc(-c3ccc(F)cc3)c2-c2ccnc(N)n2)CC(C)(C)N1 | -4.18% | 1.94% | 2.09% | 0.18% | 0.59% | 2.43% | 0.27% | 0.65% | 0.31% | 1.92%
Fc1cccc(COc2ccc(Nc3ncncc3C#Cc3ccccc3)cc2Cl)c1 | -8.4% | 3.27% | 5.06% | 3.58% | 4.02% | 0.94% | 5.32% | 4.91% | 3.96% | 4.11%
COC(=O)Nc1nc2cc(Oc3ccc(NC(=O)Nc4ccccc4)cc3)ccc2[nH]1 | -2.94% | 4.95% | 11.4% | 14.1% | 41% | 28.9% | 47.8% | 22.5% | 51.8% | 15.9%
CC(C)c1ccc(-c2cc(-c3c[nH]nc3-c3ccccn3)ccn2)cc1 | -0.86% | 2.44% | 17.2% | 7.55% | 40.1% | 5.28% | 38.5% | 3.86% | 21.4% | 1.9%
CC1=C(C(=O)Nc2ccc3[nH]ncc3c2)C(c2ccc(F)cc2)N=C(c2ccc(C(F)(F)F)nc2)N1 (stereo not given) | 1.5% | 2.72% | 3.5% | 2.21% | 1.95% | 1.43% | 3.71% | 1.86% | 3.9% | 1.97%
COc1c(C(N)=O)cc(-c2ccc(Cl)cc2)cc1-c1ccc(S(N)(=O)=O)cc1 | -4.53% | 2.38% | 3.7% | 3.77% | 5.78% | 1.02% | 1.14% | 3.13% | 5.89% | 3.24%
Nc1nccc(-c2c(-c3ccc(F)cc3)ncn2C2CCNCC2)n1 | -8.13% and -0.6% | -2.24% and 1.83% | -1.66% and 0.75% | -1.77% and 0.86% | 3.78% and 0.72% | -2.76% and 1.38% | 4.44% and 1.12% | -0.74% and -0.69% | 4.57% and 2.57% | -3.43% and 2.15%
c1cnn2ncc(-c3ccnc(NCCCN4CCOCC4)n3)c2c1 | -5.92% | 1.77% | 1.98% | 3.45% | 3.75% | 1.48% | 0.71% | 3.41% | 2.1% | 2.37%
CCS(=O)(=O)c1ccc(OC)c(Nc2ncc(-c3cccc(F)c3)o2)c1 | -6.17% | 30.8% | 80.4% | 40.8% | 85.8% | 38.6% | 85% | 41.9% | 86.4% | 4.78%
N#Cc1ccc2c(-c3ccnc(NC4CC4)n3)c(-c3ccc(F)cc3)nn2c1 | -2.35% | -0.39% | 0.55% | -0.57% | 3.93% | -0.71% | 3.61% | 0.81% | 4.72% | -0.18%
Nc1nonc1-c1nc2cnccc2n1C1CC1 | 7.32% and -5.94% | 2.67% and 0.93% | 3.5% and 4.4% | 2.21% and 2.04% | 0.55% and 1.2% | 0.52% and -0.88% | -0.96% and 2.63% | 4.06% and 0.83% | 3.65% and 2.84% | 2.85% and 1.97%
CNC(=O)c1ncccc1Nc1nc(Nc2cc3c(cc2OC)CCCN3C(=O)CN(C)C)nc2[nH]ccc12 | 3.38% | 2.91% | 2.97% | 2.6% | 2.23% | 1.84% | 0.31% | 3.06% | 3.95% | 3.72%
